Assay outcomes as filed in PubChem BioAssay.
TbPYK inhibitor: blocks Trypanosoma brucei pyruvate kinase; TbPYK enzyme, Kinase-Glo Plus ATP luminescence, 45 min; 410,000 tested, 0.12% active; Potency, µM (highest dose often 76.8 µM), for the others: at the top dose activity, negative = inhibition, hits mostly inhibitors; Q57TT1; AID 624173; note: potency is the fitted concentration of half-maximal effect; % is set by controls: 0 for no effect and ±100 for the full control effect; nearly all actives have a fitted effect of over 50% in size
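Quantitative HTS: titrated library compounds versus trypanosomal pyruvate kinase in TEA buffer (pH 7.2) containing KCl, MgCl2, BSA and Tween-20. Reactions were initiated with ADP, 130 uM final. Kinase-Glo Plus luminescence was read after 45 min at RT.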
Sm TGR block: S. mansoni TGR enzyme inhibition | Q962Y6 | purified TGR, DTNB reduction, TNB absorbance 405 nm | Potency, µM (top dose mostly 114 µM), for the others: at the top dose activity change, negative = inhibition, usual class: inhibitors | 360,000 tested, 3% active | AID 485364; note: potency is the fitted concentration of half-maximal effect; % is set by controls: 0 for no effect and ±100 for the full control effect; nearly all actives have a fitted effect of over 60% in size
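Kinetic colorimetric format: TGR-catalysed, NADPH-driven DTNB reduction monitored via TNB absorbance. Enzyme dispensed at 20 nM; compound exposure 15 min at room temperature before reaction start.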
Cycloheximide cs: affects cycloheximide protein synthesis inhibition readout, counter-screen | max response, % | cell reporter, cycloheximide protein synthesis inhibition counterscreen | 300,000 tested, 12% active; in the data active = max response mostly above about 13%, no sharp cut-off; inactive = mostly below about 14%; note: read at 38.3 µM for the half of the compounds with a filed dose; 0% is about no effect
FBPA Giardia inh: inhibitors of Giardia lamblia fructose-1,6-bisphosphate aldolase; A8B2U2; purified Giardia FBPA; Potency, µM (top dose mostly 59.6 µM), without a hit: at the top dose activity, negative = inhibition, usual class: inhibitors; 290,000 tested, 0.71% active; AID 2451; note: potency is the fitted concentration of half-maximal effect; % is set by controls: 0 for no effect and ±100 for the full control effect; nearly all actives have a fitted effect of over 55% in size
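40 nM FBPA preincubated 10 min at RT with compound (up to 57.5 uM final), then substrate plus GAPDH/TPI/NAD/arsenate coupling and diaphorase/resazurin added. Fluorescence read after 20 min at RT, 525/598 nm.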
LmPK inh: LmPK (Leishmania mexicana) enzyme inhibition. Q27686. purified LmPK, Kinase-Glo ATP luminescence, 1 h. Potency, µM (highest dose often 57.5 µM), for inactives: top-dose activity change, negative = inhibition, hits mostly inhibitors. 290,000 tested, 0.37% active; note: potency is the fitted concentration of half-maximal effect; % is set by controls: 0 for no effect and ±100 for the full control effect
Target sequence (Q27686 whole entry, looked up): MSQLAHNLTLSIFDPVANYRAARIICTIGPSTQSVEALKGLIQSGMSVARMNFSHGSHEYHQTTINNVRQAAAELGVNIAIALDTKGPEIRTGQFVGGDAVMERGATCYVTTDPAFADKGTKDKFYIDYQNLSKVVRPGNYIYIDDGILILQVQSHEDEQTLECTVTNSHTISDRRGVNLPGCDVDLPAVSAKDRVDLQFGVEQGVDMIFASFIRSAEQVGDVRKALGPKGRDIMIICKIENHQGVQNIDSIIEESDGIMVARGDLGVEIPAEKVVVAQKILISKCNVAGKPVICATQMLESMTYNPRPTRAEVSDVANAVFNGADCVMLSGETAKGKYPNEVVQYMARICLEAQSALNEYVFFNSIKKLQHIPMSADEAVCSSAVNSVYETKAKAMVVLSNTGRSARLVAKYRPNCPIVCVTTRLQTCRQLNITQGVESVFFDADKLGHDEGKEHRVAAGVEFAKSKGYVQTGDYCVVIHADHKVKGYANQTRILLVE
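Purified LmPK (0.1 nM) with 0.5 mM PEP and 0.1 mM ADP in imidazole buffer pH 7.2 with MgCl2/KCl, 1 h at room temperature. ATP formed was read by luciferase luminescence and normalized to no-enzyme and uninhibited controls.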
Shiga inhibitor: inhibitors of Shiga toxin in Vero cells; Vero cells, Shiga toxin protein synthesis inhibition reporter; inhibition, % at 38.7 µM; 290,000 tested, 9.2% active; AID 2315; in the data active = inhibition mostly above about 28%, no sharp cut-off; inactive = mostly below about 43%; note: 0% is about no effect
Starred values were filed as active, the others as inactive; ? = inconclusive; nt = no result shown; ! = not active in a repeat; [ ] = another dose, or the depositor's remark. The entries come from a sample that favours hits as a whole. Unless noted, calls come from the whole dose curve; as a rule, active = well fitted curve in the direction sought with a large enough effect; inconclusive = small, poorly fitted or top-dose-only effect, or another doubt; inactive = no such curve, though single readings can be large; an effect the other way counts as inactive or inconclusive.

SMILES	TbPYK inhibitor	Sm TGR block	Cycloheximide cs	FBPA Giardia inh	LmPK inh	Shiga inhibitor
O=C(CSc1ccc2ccccc2n1)N/N=C/c1ccccc1O	-9.2%	13.5%	32.0*	-6.3%	-9.4%	59.6*
Cc1ccc(OCc2cc(C(=O)N3CC4C[C@@H]5CC3C[C@H](C4)C5)no2)cc1C	6.8%	-11.2%	34.6*	nt	-2.4%	134.6*
Cc1cc(=O)oc(C)c1C(=O)OCC(=O)c1ccc(Cl)cc1	4.2%	9.4%	34.9*	nt	0.8%	79.9*
CSc1nc2sc3c(c2c(=O)n1C)CCC(C)C3 (centres undefined)	-12.5%	-35.1%	22.0*	5.2%	-5.4%	11.2
O=C(Cn1c(=O)n(Cc2ccccc2)c(=O)c2sc3ccccc3c21)Nc1ccc(F)cc1	-3.0%	-1.0%	nt	nt	nt	nt
CCN1C(Nc2ccccc2)=NC[C@@H]1Cc1ccccc1	-10.4%	25.1µM*	-0.7	0.1%	-1.2%	-11.5
COc1ccc(NC(=O)c2ccc(NC(=O)c3ccncc3)cc2)cc1	5.5%	9.4%	-1.2	8.5%	1.8%	-10.6
Cc1ccc(CNC(=O)CS(=O)(=O)c2ccccc2)cc1	0.0%	0.7%	25.5*	1.2%	3.7%	43.9
Cc1ccccc1N=C1NC(=O)CS1	-0.9%	-2.0%	-9.6	-4.6%	-2.3%	-5.6
Nc1ccc(N=Nc2ccccc2)c(N)n1	1.4%	0.8%	52.0*	-18.5%	-2.4%	73.3*
CO/N=C(\Cn1ncc(N2CCCC2)c(Cl)c1=O)c1ccc(Cl)cc1	-5.3%	-5.9%	-1.3	-0.3%	1.0%	-18.0
COc1ccccc1CNC(=O)c1cccs1	-10.5%	1.1%	16.0	-2.2%	2.4%	31.7
CCOc1ccc(NC(=O)c2sc(-n3nc(C)c(Cc4ccc(Cl)cc4)c3C)nc2C)cc1	-1.4%	2.8%	nt	nt	nt	nt
COc1ccccc1Oc1ccc(N/C=C/C(=O)c2ccc(C)o2)cc1	-5.6%	0.6%	24.8*	-2.2%	-15.4%	135.5*
CCCNC(=O)c1ccc(COc2ccc(C(C)(C)C)cc2)o1	-2.2%	6.5%	39.8*	5.6%	4.4%	94.1*
C/C(CC(=O)NC1CCCCC1)=N\NC(=O)c1ccccn1	2.1%	1.6%	38.5*	-6.7%	-6.4%	63.9*
Nc1c(Cl)cnn(-c2ccccc2)c1=O	2.2%	nt	nt	nt	nt	nt
COc1ccc(OS(=O)(=O)Cc2ccccc2)cc1	2.2%	-0.2%	20.4*	3.0%	-5.3%	41.1*
O=C1C=C(CO)OCC1=O	1.7%	nt	nt	nt	nt	nt
COc1ccc(S(=O)(=O)N2CCN(C(=O)COc3ccc(C)c(C)c3)CC2)cc1OC	1.0%	-23.6%	1.4	2.0%	1.8%	-5.7
COCCCNC(=O)/C(C#N)=C/c1c(N2CCN(c3ccccc3)CC2)nc2c(C)cccn2c1=O	-17.1%	35.5µM*	-3.6	-26.1%	0.6%	-12.2
Cc1ccc(-c2nc3ccccc3[nH]2)cc1NC(=S)NC(=O)c1ccccc1Br	-7.5%	5.8%	13.3	-5.6%	-0.6%	3.8
O=C1c2cccc3cccc(c23)C(=O)N1c1nccs1	6.8%	0.0%	3.7	-0.3%	2.2%	19.5
CN1C(N)=NC(=O)/C1=C\c1ccc(Br)cc1	-13.6%	?	13.3*	4.8%	2.1%	40.6
O=C(NCc1ccccc1Cl)c1ccc(-c2ccccc2)cc1	-8.6%	-1.1%	22.3*	-0.2%	-0.5%	46.9*
SMILES	TbPYK inhibitor	Sm TGR block	Cycloheximide cs	FBPA Giardia inh	LmPK inh	Shiga inhibitor
O=C(c1ccccc1)C1C(=O)c2ccccc2C1=O	0.1%	-27.0%	1.3	-1.8%	-0.9%	-7.0
CC(=O)Nc1ccc(NS(=O)(=O)c2cccc3nonc23)cc1	-3.2%	4.0%	-4.3	-7.1%	1.5%	14.8
Cc1onc(-c2ccccc2Cl)c1C(=O)Nc1nc2c(s1)CCCC2	1.0%	2.1%	69.1*	-0.3%	7.9%	127.4*
Cc1c(C(=O)O)sc(=S)n1-c1ccc(Cl)cc1	2.2%	9.4%	-0.5	24.2%	2.8%	-2.5
Cc1ccccc1C(=O)Nc1cccc(NC(=O)c2ccc(C(C)(C)C)cc2)c1	3.0%	-2.6%	nt	nt	nt	nt
O=[N+]([O-])c1ccc2c(c1)nc1n2CCN(C2CCCCC2)C1	-26.9%	35.5µM*	37.3*	-3.2%	-0.3%	49.4*
O=C(COC(=O)/C=C/c1cccc(Cl)c1)NC1CC1	0.3%	-4.7%	nt	nt	nt	nt
CCN(CC)Cc1c(O)ccc2c(-c3ccccc3)cc(=O)oc12	-1.0%	-35.8%	-9.2	-2.7%	-1.3%	-13.2
CN(C)c1ccc(-c2cccc(C3CC=CC4C3C(=O)N(Cc3ccccc3)C4c3ccc(C(F)(F)F)cc3)c2)cc1 (centres undefined)	-2.1%	-34.9%	14.1*!	1.0%	-1.1%	50.2
Cc1cccc(CNC(=O)c2ccc3oc(=O)n(Cc4ccccc4)c3c2)c1	0.1%	6.4%	nt	nt	nt	nt
CCNC(=O)/C=C/c1ccccc1[N+](=O)[O-]	0.1%	10.5%	-5.7	-2.1%	-0.5%	4.6
COc1ccc(CCNC(=O)Cc2c(C)c3c(cc(C)c4c(C)coc43)oc2=O)cc1	-3.7%	4.9%	nt	nt	nt	nt
COc1ccccc1/C=C1\SC(=S)N(CCC(=O)NCCc2ccc(O)cc2)C1=O	4.8%	-0.6%	20.9*	nt	3.8%	9.5
Cc1ccc(-c2cc(C(=O)N/N=C/c3ccccc3O)n[nH]2)o1	-2.1%	-4.0%	33.8*	-2.6%	-3.1%	59.5*
Cc1ccc(F)cc1C(=O)N1CCCC(c2cc(C(=O)NCc3ccc(F)cc3)no2)C1 (centres undefined)	3.6%	nt	nt	nt	nt	nt
CCOC(=O)Cn1c(=N)n(Cc2ccc(C(C)(C)C)cc2)c2ccccc21	2.0%	8.2%	nt	nt	nt	nt
COc1ccc(-c2ccc(C3C4C=CCC(C)C4C(=O)N3Cc3ccccc3)c(F)c2)cc1 (centres undefined)	nt	nt	20.2	-0.4%	nt	12.5
CN(C)S(=O)(=O)c1cccc(-c2csc(N/N=C/c3ccco3)n2)c1	2.8%	?	13.7*	-23.8%	-4.5%	21.6
Cc1cccc(NC(=O)C2CCC(CNS(=O)(=O)c3ccc(Br)s3)CC2)c1 (centres undefined)	-2.6%	1.4%	nt	nt	nt	nt
O=C(N/N=C/c1cccs1)c1cnccn1	-8.3%	1.2%	12.9	-0.4%	-5.3%	32.2*
COCCNC(=O)C1CCCN(C(=O)c2cc(-c3cccs3)oc2C)CC1 (centres undefined)	-10.1%	nt	nt	nt	nt	nt
CCOC(=O)c1ccc(NC(=O)c2c(NC(=O)CCC(=O)O)sc3c2CCCCC3)cc1	0.1%	0.0%	17.0*	?	-0.6%	22.9
Cc1cc(/C=C(\C#N)C(=O)NCC2CCCO2)c(C)n1-c1ccc(Cl)cc1 (centres undefined)	-1.3%	-21.5%	25.5*	-1.6%	3.5%	64.5*
O=C(c1cccc(S(=O)(=O)N2CCOCC2)c1)N(Cc1ccco1)Cc1cccs1	-11.1%	-9.2%	nt	nt	nt	nt
CC(=O)c1ccc(NC(=O)c2nc(-c3ccccc3)n(-c3ccc(Cl)cc3)n2)cc1	-2.2%	-15.2%	nt	nt	nt	nt
